Where “and” joins values, the source holds several entries; their conditions need not be identical. Equal entries are not always repeated. Inconclusive results are not listed. Some structures have more than one record in an assay (separate samples or runs), and their calls can disagree. Calls of active or inactive are those of the source. Calls come from the whole dose curve; as a rule, active = well fitted inhibition curve with a large enough effect; inconclusive = small, poorly fitted or top-dose-only effect; inactive = flat fitted curve, though single readings scatter.
Legend:
[1] = test system: JCK; test: qHTS profiling for inhibitors of Plasmodium falciparum proliferation (AID 504749); note: potency is the fitted concentration of half-maximal effect; conditions: P. falciparum in erythrocytes, SYBR Green DNA, 72 h; series mostly up to 28.7 µM
Summary of the method: (§1)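 P. falciparum-infected erythrocytes (0.3% parasitemia, 2.5% hematocrit final) were exposed to compounds for 72 h at 37 C in 5% CO2, then lysed with SYBR Green buffer overnight at room temperature; parasite DNA fluorescence was normalized to artemisinin and DMSO controls.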

[2] = test system: N140; test: as above; conditions: P. falciparum in erythrocytes, SYBR Green DNA, 72 h; series mostly up to 28.7 µM
Summary of the method: as §1

[3] = test system: P93_24; test: as above; conditions: P. falciparum in erythrocytes, SYBR Green DNA, 72 h; series mostly up to 28.7 µM
Summary of the method: as §1

[4] = test system: P94_40; test: as above; conditions: P. falciparum in erythrocytes, SYBR Green DNA, 72 h; series mostly up to 28.7 µM
Summary of the method: as §1

[5] = test system: PAD; test: as above; conditions: P. falciparum in erythrocytes, SYBR Green DNA, 72 h; series mostly up to 28.7 µM
Summary of the method: as §1

[6] = test system: PC15; test: as above; conditions: P. falciparum in erythrocytes, SYBR Green DNA, 72 h; series mostly up to 28.7 µM
Summary of the method: as §1

[7] = test system: PC26; test: as above; conditions: P. falciparum in erythrocytes, SYBR Green DNA, 72 h; series mostly up to 28.7 µM
Summary of the method: as §1

[8] = test system: PC49; test: as above; conditions: P. falciparum in erythrocytes, SYBR Green DNA, 72 h; series mostly up to 28.7 µM
Summary of the method: as §1

[9] = test system: SC27B; test: as above; conditions: P. falciparum in erythrocytes, SYBR Green DNA, 72 h; series mostly up to 28.7 µM
Summary of the method: as §1

[10] = test system: TAB109; test: as above; conditions: P. falciparum in erythrocytes, SYBR Green DNA, 72 h; series mostly up to 28.7 µM
Summary of the method: as §1

[11] = test system: TAB113; test: as above; conditions: P. falciparum in erythrocytes, SYBR Green DNA, 72 h; series mostly up to 28.7 µM
Summary of the method: as §1

[12] = test system: TAB165; test: as above; conditions: P. falciparum in erythrocytes, SYBR Green DNA, 72 h; series mostly up to 28.7 µM
Summary of the method: as §1

[13] = test system: W2; test: as above; conditions: P. falciparum in erythrocytes, SYBR Green DNA, 72 h; series mostly up to 28.7 µM
Summary of the method: as §1

[14] = test system: CRL-7250; test: Cytotoxic Profiling of Annotated Libraries Using Quantitative High-Throughput Screening (AID 1296008); conditions: Five cell lines viability, CellTiter-Glo ATP luminescence, 48-72 h; max response: active compounds read low; note: potency is the fitted concentration of half-maximal effect; for max response: % is set by controls: 0 for no effect and ±100 for the full control effect
Summary of the method: (§2)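 Compounds were pin-transferred onto cells and incubated 48 or 72 hr at 37 degree Celsius, 95% humidity. CellTiter-Glo was added, plates sat 10 min at room temperature, then ATP-coupled luminescence was imaged as the viability read-out.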

[15] = test system: HEK293; test: as above; conditions: Five cell lines viability, CellTiter-Glo ATP luminescence, 48-72 h; max response: active compounds read low
Summary of the method: as §2

[16] = test system: HaCat; test: as above; conditions: Five cell lines viability, CellTiter-Glo ATP luminescence, 48-72 h; max response: active compounds read low
Summary of the method: as §2

[17] = test system: KB-3-1; test: as above; conditions: Five cell lines viability, CellTiter-Glo ATP luminescence, 48-72 h; max response: active compounds read low
Summary of the method: as §2

[18] = test system: NIH3T3; test: as above; conditions: Five cell lines viability, CellTiter-Glo ATP luminescence, 48-72 h; max response: active compounds read low
Summary of the method: as §2

[19] = test system: HACAT; test: qHTS assay to identify novel small-molecules to repurpose for Merkel cell carcinoma treatment (AID 1296009); conditions: MCC and control cell lines, CellTiter-Glo viability, 72 h; at 44.8 µM (top of the series) unless noted
Summary of the method: (§3)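 Cells exposed to NPC (8-point) and MIPE (11-point) compound dilutions for 72 hr at 37 degree celsius; viability read by CellTiter-Glo luminescence, normalized to no-cell and DMSO in-plate controls.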

[20] = test system: HEK293T; test: as above; conditions: MCC and control cell lines, CellTiter-Glo viability, 72 h; at 44.8 µM (top of the series) unless noted
Summary of the method: as §3
Note: nearly all actives have a fitted effect of over 60% in size.

NC(=O)c1ncn([C@@H]2O[C@H](CO)[C@@H](O)[C@H]2O)c1O
inactive: Potency [1] | Potency [2] | Potency [3] | Potency [4] | Potency [5] | Potency [6] | Potency [7] | Potency [8] | Potency [9] | Potency [10] | Potency [11] | Potency [12] | Potency [13] | max response [14] -24.9% | max response [15] 3.19% | outcome [16] | max response [17] 8.08% | max response [18] -1.25% | outcome [19]

CCCCOCCOCCOCc1cc2c(cc1CCC)OCO2
inactive: Potency [1] | Potency [2] | Potency [3] | Potency [4] | Potency [5] | Potency [6] | Potency [7] | Potency [8] | Potency [9] | Potency [10] | Potency [11] | Potency [12] | Potency [13] | max response [14] 0.375% | max response [16] 2.25% and -5.48% | max response [17] -1.58% and -16.8% | max response [18] -13.2% and 0.929%
active: Potency [14] 61.8 µM

CC(=O)OC(C)C[N+](C)(C)C (centres undefined)
inactive: max response [14] 1.65% | max response [15] 3.97% | outcome [16] | max response [17] 6% | max response [18] 2.06% | outcome [19]

CC(C)NNC(=O)c1ccncc1
inactive: Potency [1] | Potency [3] | Potency [4] | Potency [5] | Potency [6] | Potency [7] | Potency [8] | Potency [9] | Potency [11] | Potency [12] | Potency [13] | max response [14] -3.48% | max response [15] -10.4% | outcome [16] | max response [17] -1.28% | outcome [18] | outcome [19]

Cc1nc2c([nH]1)c(=O)n(C)c(=O)n2Cc1ccco1
inactive: Potency [1] | Potency [2] | Potency [3] | Potency [4] | Potency [5] | Potency [6] | Potency [7] | Potency [8] | Potency [9] | Potency [10] | Potency [11] | Potency [12] | Potency [13] | max response [14] 0.6% | max response [15] 4.2% | outcome [16] | max response [17] 16.5% | max response [18] -4.53% | outcome [19]

CC(C)(Oc1ccc(CCNC(=O)c2ccc(Cl)cc2)cc1)C(=O)O
inactive: Potency [1] | Potency [2] | Potency [3] | Potency [4] | Potency [5] | Potency [6] | Potency [8] | Potency [9] | Potency [10] | Potency [11] | Potency [12] | Potency [13] | max response [14] -10.1% | max response [15] -102% | outcome [16] | max response [17] 2.41% | outcome [18] | outcome [19]

O=C1CC2(CCCC2)CC(=O)N1CCCCN1CCN(c2ncccn2)CC1
inactive: Potency [1] | Potency [2] | Potency [3] | Potency [4] | Potency [5] | Potency [6] | Potency [8] | Potency [9] | Potency [10] | Potency [11] | Potency [12] | outcome [14] | max response [15] -2.12% | outcome [16] | max response [17] -1.42% | max response [18] -6.17% | outcome [19]

CN=C(NC#N)NCCSCc1nc[nH]c1C
inactive: Potency [1] | Potency [2] | Potency [3] | Potency [4] | Potency [5] | Potency [6] | Potency [7] | Potency [8] | Potency [9] | Potency [10] | Potency [11] | Potency [12] | Potency [13] | outcome [14] | outcome [15] | outcome [16] | max response [17] -9.62% | max response [18] -0.832% | outcome [19] | outcome [20]

CCN(Cc1ccncc1)C(=O)C(CO)c1ccccc1 (centres undefined)
inactive: Potency [1] | Potency [2] | Potency [3] | Potency [4] | Potency [5] | Potency [6] | Potency [7] | Potency [8] | Potency [9] | Potency [10] | Potency [11] | Potency [12] | Potency [13] | max response [14] -20.8% | max response [15] -10.1% | outcome [16] | max response [17] 6.96% | max response [18] -10.9% | outcome [19]

Nc1c2c(nc3ccccc13)CCCC2O (centres undefined)
inactive: Potency [1] | Potency [2] | Potency [3] | Potency [4] | Potency [5] | Potency [6] | Potency [7] | Potency [8] | Potency [9] | Potency [10] | Potency [11] | Potency [12] | Potency [13] | max response [14] -0.206% | outcome [15] | outcome [16] | max response [17] -6.2% | max response [18] 4.53% | outcome [19] | outcome [20]

NC(=Nc1ccccc1)Nc1ccccc1
active: Potency [13] 9.53 µM
inactive: Potency [1] | Potency [2] | Potency [3] | Potency [4] | Potency [5] | Potency [6] | Potency [8] | Potency [9] | Potency [10] | Potency [11] | Potency [12] | max response [14] -3.1% | outcome [15] | max response [16] 2.68% | outcome [16] | max response [17] -0.105% | max response [18] -0.581% | outcome [18] | outcome [19] | outcome [20]

FC(F)(F)c1ccccc1-n1ccnc1
inactive: Potency [1] | Potency [2] | Potency [3] | Potency [4] | Potency [5] | Potency [6] | Potency [7] | Potency [8] | Potency [9] | Potency [10] | Potency [11] | Potency [12] | Potency [13] | outcome [14] | max response [15] -1.59% | outcome [16] | max response [17] 22% | max response [18] -5.68% | outcome [19]

C[C@]12C=CC(=O)C=C1CC[C@H]1[C@@H]3C[C@@H](O)[C@](O)(C(=O)CO)[C@@]3(C)C[C@H](O)[C@@]12F
inactive: max response [14] 3.67% | outcome [15] | max response [16] -5.14% | max response [17] 41.4% | outcome [18] | outcome [20]
